Source: PubChem BioAssay (NCATS)
Inconclusive results are not listed. The source made the active and inactive calls. Unless noted, calls come from the whole dose curve; as a rule, active = well fitted curve in the direction sought with a large enough effect; inconclusive = small, poorly fitted or top-dose-only effect, or another doubt; inactive = no such curve, though single readings can be large; an effect the other way counts as inactive or inconclusive.

How the values were obtained:
[1] = Cytometric Cell-Based qHTS for Inhibitors of the mTORC1 Signaling Pathway in MEF (Tsc2-/-, p53-/-) Cells (AID 2660);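 note: Tsc2 and p53 null MEFs carrying empty vector with compound for 24 h; percent of cells above a phospho-rpS6 to PI ratio cutoff in each well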
Outline: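 Immunofluorescence qHTS of rpS6 Ser235/236 phosphorylation: MEFs (Tsc2-/-, p53-/-) treated 24 h, 37 C, in DMEM + 10% FBS. Alexa-488 signal normalized to PI count, referenced to rapamycin (7.5 nM) and DMSO; PI cell number recorded for viability.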

[2] = High Content Imaging Cell-Based qHTS for Inhibitors of the mTORC1 Signaling Pathway in MEF (Tsc2-/-, p53-/-) Cells (AID 2666); settings: at 38.3 µM (top of the series);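 note: percent of cells scored positive for phospho-rpS6 Ser235/236 immunostaining by imaging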
Outline: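 Inhibition of rpS6 phosphorylation is measured by immunofluorescence imaging in empty-vector Tsc2-/-, p53-/- mouse embryonic fibroblasts after 24 hrs compound exposure at 37 degree Celsius. Results are reported as % positive cells per well.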

[3] = High Content Imaging Cell-Based qHTS for Inhibitors of the mTORC1 Signaling Pathway in MEF Cells (AID 2667); note: potency is the fitted concentration of half-maximal effect
Outline: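 Fixed-cell imaging of phospho-S6 (Ser235/236, Alexa-488) after 24 hrs of compound treatment at 37 degree Celsius. Signal was normalized to Hoechst, and thresholds from the highest and lowest wells split cells into % active versus % non-active.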

[4] = Cytometry Cell-Based qHTS for Inhibitors of the mTORC1 Signaling Pathway in MEF cells (AID 2668); note: potency is the fitted concentration of half-maximal effect
Outline: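 WT MEFs (Tsc2-/-, p53-/- stably re-expressing WT Tsc2) in DMEM + 10% FBS received compounds 24 hrs after plating, for 24 hrs at 37 degree Celsius. Fixed cells stained with Alexa-488 anti-phospho-rpS6 Ser235/236 and propidium iodide; laser-scanning cytometry read-out.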

[5] = biological target: DNA polymerase III PolC-type (Bacillus subtilis (strain 168)) (UniProt P13267); test: qHTS Validation Assay for the Inhibitors of DNA Replication in Gram-Positive Bacteria (AID 485295);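 note: PicoGreen fluorescence of double-stranded DNA made on primed circular M13 template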
Outline: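 Reconstituted B. subtilis holoenzyme (Pol III, beta clamp, SSB, primase) was preincubated with compound at room temperature, then given single-stranded circular M13Gori plus dNTPs and NTPs. EDTA-containing PicoGreen stopped the reaction, and dsDNA product was read by fluorescence.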

[6] = biological target: Tumor susceptibility gene 101 protein (Homo sapiens) (UniProt Q99816); test: qHTS Validation Assay for Iinhibitors of HIV-1 Budding by Blocking the Interaction of PTAP/TSG101 (AID 485342; calls by dose curve)
Outline: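 Tsg101 binding domain (10 uM final) in pH 7.5 HEPES/NaCl/Tween 20/EDTA/TCEP buffer was mixed with pin-transferred compounds, then FITC-labeled PTAP peptide (50 nM final) was added; after 20 min at r.t., fluorescence polarization was read.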

[7] = biological target: Thioredoxin reductase 1, cytoplasmic (Rattus norvegicus) (UniProt O89049); test: qHTS Assay for Substrates of Mammalian Selenoprotein Thioredoxin Reductase 1 (TrxR1) (AID 488772);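 note: a drop in NADPH fluorescence below the no-compound background marks a TrxR1 substrate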
Outline: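 In this dual-purpose format, potential substrates are identified from the first fluorescence read after selenite addition, not from the 8-minute delta. Rat enzyme is preincubated with NADPH and then with compound at ~22 deg C.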

[8] = biological target: Thioredoxin reductase 1, cytoplasmic (Rattus norvegicus) (UniProt O89049); test: qHTS Assay for Inhibitors of Mammalian Selenoprotein Thioredoxin Reductase 1 (TrxR1) (AID 488773); settings: Potency: inhibition;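 note: drop in NADPH fluorescence over an 8 min run after selenite addition; nearly all actives have a fitted effect of over 40% in size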
Outline: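 Inhibition is scored from the loss of NADPH fluorescence between first and last reads of an 8-min kinetic run. Selenite (400 uM) was the substrate, added after 15 min compound preincubation at room temperature.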

[9] = biological target: Flap endonuclease 1 (Homo sapiens) (UniProt P39748); test: qHTS Validation Assay for the Inhibitors of Human Flap endonuclease 1 (FEN1) (AID 488816)
Outline: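 Steps: add FEN1 (10 nM reagent) or buffer only; pin compounds; hold 15 min at room temperature; start with substrate, 50 nM final; read at 0 and 15 min; correct, normalize and fit a four-parameter Hill curve.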

[10] = biological target: M-phase phosphoprotein 8 (Homo sapiens) (UniProt Q99549); test: qHTS Validation Assay for Inhibitors for MPP8 Chromodomain Interactions with Methylated Histone Tails (AID 488949); note: potency is the fitted concentration of half-maximal effect; nearly all actives have a fitted effect of over 55% in size
Outline: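 MPP8 (50 nM) was preincubated with biotinylated H3(1-18)K9me3 peptide (50 nM) in PBS pH 7.4, 0.01% Tween-20 for 30 min at room temperature, then with compounds for 30 min; binding was detected by AlphaScreen.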

[11] = biological target: Chromobox protein homolog 1 (Homo sapiens) (UniProt P83916); test: qHTS Validation Assay for Inhibitors of HP1-beta Chromodomain Interactions with Methylated Histone Tails (AID 488953); note: potency is the fitted concentration of half-maximal effect; nearly all actives have a fitted effect of over 50% in size
Outline: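 Compounds pinned into a preassembled complex of HP1-beta and trimethyl-K9 histone H3(1-18) biotin peptide (50 nM each; PBS pH 7.4, 0.01% Tween-20). After 30 min, bead-based AlphaScreen detection followed.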

[12] = biological target: Methanococcus maripaludis chaperonin (MmCpn) (UniProt Q6LX38); test: High-Throughput Screening for Modulators of Cytosolic Chaperonin Activity: MmCpn Primary Screen (AID 488978);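 note: 50 nM MmCpn enzyme hydrolysing 30 µM ATP at 37 °C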
Outline: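 MmCpn (50 nM final) was preincubated with compound 5 min at RT, then 30 uM ATP (final) was added and the reaction ran 10 min at 37C. ADP produced was detected by Transcreener HTRF (ex 320 nm; em 590/665 nm).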

[13] = biological target: D(1A) dopamine receptor (Homo sapiens) (UniProt P21728); test: HTS Assay for Allosteric Agonists of the Human D1 Dopamine Receptor: Primary Screen for Agonists (AID 488981)
Outline: (§1)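 Tetracycline-induced HEK293 T-REx cells force-coupled to calcium signalling were incubated overnight at 30 C and dye-loaded at room temperature. Calcium flux over 180 s after compound addition flagged agonists; a further 180 s read after EC20 dopamine flagged potentiators.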

[14] = biological target: D(1A) dopamine receptor (Homo sapiens) (UniProt P21728); test: HTS Assay for Allosteric Agonists of the Human D1 Dopamine Receptor: Primary Screen for Potentiators (AID 488982)
Outline: as §1

[15] = biological target: D(1A) dopamine receptor (Homo sapiens) (UniProt P21728); test: HTS Assay for Allosteric Agonists of the Human D1 Dopamine Receptor: Primary Screen for Antagonists (AID 488983);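 note: calcium flux response to an EC80 dopamine challenge measured with no-wash dye; nearly all actives have a fitted effect of over 65% in size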
Outline: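 In this primary screen, compounds are applied to calcium-dye-loaded HEK293 T-REx cells with force-coupled D1 expression induced overnight at 30 C. An EC80 of dopamine follows the 180 s compound phase, and calcium is monitored for a further 180 s.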

[16] = Validation screen for small molecules that induce genotoxicity in human embryonic kidney (HEK293T) cells expressing luciferase-tagged ELG1 (AID 493106)
Outline: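 In this validation screen, increased ELG1-luciferase signal flags compounds causing genetic stress. HEK293T reporter cells are treated 16 hr (37 °C, 5% CO2), developed with ONE-Glo for 30 min at room temperature, and imaged on a CCD-based reader.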

[17] = biological target: ATPase family AAA domain-containing protein 5 (Homo sapiens) (UniProt Q96QE3); test: Validation screen for small molecules that inhibit ELG1-dependent DNA repair in human embryonic kidney (HEK293T) cells expressing luciferase-tagged ELG1 (AID 493107); note: potency is the fitted concentration of half-maximal effect; nearly all actives have a fitted effect of over 70% in size
Outline: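 Compounds reducing 5-fluorouridine-driven ELG1-luciferase signal in HEK293T cells were scored; exposure lasted 16 hr at 37 °C with luminescence detected via ONE-Glo.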

[18] = biological target: Peptidyl-prolyl cis-trans isomerase NIMA-interacting 1 (Homo sapiens) (UniProt Q13526); test: qHTS Validation Assay to Find Inhibitors of Pin1 (AID 504536; active = well fitted inhibition curve with a large enough effect in the polarisation, with a control signal flat, not every such curve was filed as active; the % refers to the polarisation)
Outline: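 Fluorescence polarization competition: compounds (titration) displace HiFluor-488-labeled Pin1-1b peptide from Pin1 (0.3 uM final) in pH 7.5 HEPES buffer with DTT, 10 min at room temperature; %Activity normalized to no-enzyme wells, curves fitted.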

[19] = qHTS for Inhibitors of ATXN expression: Validation of Cytotoxic Assay (AID 588349); note: potency is the fitted concentration of half-maximal effect
Outline: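 Toxicity of test compounds toward HEK293 cells is scored from cellular ATP content measured by CellTiter Glo. Cells receive titrated doses and incubate 72 hr at 37 degrees C beforehand.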

[20] = qHTS for Inhibitors of ATXN expression: Validation (AID 588378); note: potency is the fitted concentration of half-maximal effect; nearly all actives have a fitted effect of over 75% in size
Outline: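 Luminescence from an ATXN2-FFLuc reporter in HEK293 cells served as read-out after 24 h compound treatment at 37 degrees C; CellTiter-Fluor fluorescence was recorded first to assess viability.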

[21] = qHTS of Trypanosoma Brucei Inhibitors: LOPAC Validation (AID 624147)
Outline: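 Luminescent Kinase-Glo Plus end-point after 45 min room-temperature reaction of T. brucei pyruvate kinase started with 130 uM ADP (final). Buffer TEA 50 mM pH 7.2 with KCl, MgCl2, BSA, Tween-20; titration-based qHTS with fitted concentration-effect curves.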

[22] = biological target: Glucagon-like peptide 1 receptor (Homo sapiens) (UniProt P43220); test: qHTS of GLP-1 Receptor Agonists: LOPAC Validation (AID 624148);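 note: higher luminescence signal means agonism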
Outline: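 HEK293 cells stably co-expressing a cAMP-responsive luciferase reporter and a hypersensitive GLP-1R were plated 12 h at 37 °C and exposed to compounds for 4-6 hr at 37 °C, 5% CO2. Luminescence was read 12 min after adding detection reagent.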

Measured: Potency

Sequence of D(1A) dopamine receptor (Homo sapiens) (P21728 whole entry, looked up): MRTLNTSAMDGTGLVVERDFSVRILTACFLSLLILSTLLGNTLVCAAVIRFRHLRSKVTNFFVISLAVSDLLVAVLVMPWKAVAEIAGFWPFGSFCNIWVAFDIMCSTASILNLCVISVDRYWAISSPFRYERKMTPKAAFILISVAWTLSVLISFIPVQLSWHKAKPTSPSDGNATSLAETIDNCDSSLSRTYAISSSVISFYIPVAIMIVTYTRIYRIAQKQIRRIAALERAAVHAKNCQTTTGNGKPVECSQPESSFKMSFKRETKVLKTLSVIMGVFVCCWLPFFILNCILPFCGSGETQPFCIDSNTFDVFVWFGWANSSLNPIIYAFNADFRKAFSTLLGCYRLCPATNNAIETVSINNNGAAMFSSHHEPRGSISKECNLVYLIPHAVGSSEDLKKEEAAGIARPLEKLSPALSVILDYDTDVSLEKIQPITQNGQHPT
Sequence of Thioredoxin reductase 1, cytoplasmic (Rattus norvegicus) (O89049 whole entry, looked up): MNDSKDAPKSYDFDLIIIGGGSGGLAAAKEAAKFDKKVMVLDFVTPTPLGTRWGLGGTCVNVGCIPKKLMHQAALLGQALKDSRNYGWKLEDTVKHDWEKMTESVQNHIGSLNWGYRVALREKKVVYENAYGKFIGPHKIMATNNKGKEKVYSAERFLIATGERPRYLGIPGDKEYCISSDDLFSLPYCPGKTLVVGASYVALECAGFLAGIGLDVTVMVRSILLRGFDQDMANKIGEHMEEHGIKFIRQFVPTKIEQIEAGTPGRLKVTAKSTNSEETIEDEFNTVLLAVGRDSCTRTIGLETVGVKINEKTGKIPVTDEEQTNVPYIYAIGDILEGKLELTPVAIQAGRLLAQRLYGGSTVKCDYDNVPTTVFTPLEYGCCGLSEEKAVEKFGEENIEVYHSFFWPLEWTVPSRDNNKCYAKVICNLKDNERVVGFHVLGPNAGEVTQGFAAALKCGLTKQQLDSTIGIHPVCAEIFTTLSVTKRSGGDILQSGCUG
Sequence of Methanococcus maripaludis chaperonin (MmCpn) (Q6LX38 1-543): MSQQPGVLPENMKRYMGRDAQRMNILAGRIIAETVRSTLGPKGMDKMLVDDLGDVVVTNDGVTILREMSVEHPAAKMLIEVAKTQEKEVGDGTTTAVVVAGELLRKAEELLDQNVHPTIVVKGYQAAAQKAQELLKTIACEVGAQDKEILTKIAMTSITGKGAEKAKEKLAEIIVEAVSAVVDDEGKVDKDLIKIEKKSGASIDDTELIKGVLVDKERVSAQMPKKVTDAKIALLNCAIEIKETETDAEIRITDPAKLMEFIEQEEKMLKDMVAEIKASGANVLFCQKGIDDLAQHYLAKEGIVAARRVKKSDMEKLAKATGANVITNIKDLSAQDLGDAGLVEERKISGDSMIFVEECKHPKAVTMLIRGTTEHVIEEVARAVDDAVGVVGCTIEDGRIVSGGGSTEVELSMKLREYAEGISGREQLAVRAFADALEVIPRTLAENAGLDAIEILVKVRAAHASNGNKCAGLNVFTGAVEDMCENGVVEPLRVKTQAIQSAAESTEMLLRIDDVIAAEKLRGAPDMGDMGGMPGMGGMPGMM
Sequence of DNA polymerase III PolC-type (Bacillus subtilis (strain 168)) (P13267 whole entry, looked up): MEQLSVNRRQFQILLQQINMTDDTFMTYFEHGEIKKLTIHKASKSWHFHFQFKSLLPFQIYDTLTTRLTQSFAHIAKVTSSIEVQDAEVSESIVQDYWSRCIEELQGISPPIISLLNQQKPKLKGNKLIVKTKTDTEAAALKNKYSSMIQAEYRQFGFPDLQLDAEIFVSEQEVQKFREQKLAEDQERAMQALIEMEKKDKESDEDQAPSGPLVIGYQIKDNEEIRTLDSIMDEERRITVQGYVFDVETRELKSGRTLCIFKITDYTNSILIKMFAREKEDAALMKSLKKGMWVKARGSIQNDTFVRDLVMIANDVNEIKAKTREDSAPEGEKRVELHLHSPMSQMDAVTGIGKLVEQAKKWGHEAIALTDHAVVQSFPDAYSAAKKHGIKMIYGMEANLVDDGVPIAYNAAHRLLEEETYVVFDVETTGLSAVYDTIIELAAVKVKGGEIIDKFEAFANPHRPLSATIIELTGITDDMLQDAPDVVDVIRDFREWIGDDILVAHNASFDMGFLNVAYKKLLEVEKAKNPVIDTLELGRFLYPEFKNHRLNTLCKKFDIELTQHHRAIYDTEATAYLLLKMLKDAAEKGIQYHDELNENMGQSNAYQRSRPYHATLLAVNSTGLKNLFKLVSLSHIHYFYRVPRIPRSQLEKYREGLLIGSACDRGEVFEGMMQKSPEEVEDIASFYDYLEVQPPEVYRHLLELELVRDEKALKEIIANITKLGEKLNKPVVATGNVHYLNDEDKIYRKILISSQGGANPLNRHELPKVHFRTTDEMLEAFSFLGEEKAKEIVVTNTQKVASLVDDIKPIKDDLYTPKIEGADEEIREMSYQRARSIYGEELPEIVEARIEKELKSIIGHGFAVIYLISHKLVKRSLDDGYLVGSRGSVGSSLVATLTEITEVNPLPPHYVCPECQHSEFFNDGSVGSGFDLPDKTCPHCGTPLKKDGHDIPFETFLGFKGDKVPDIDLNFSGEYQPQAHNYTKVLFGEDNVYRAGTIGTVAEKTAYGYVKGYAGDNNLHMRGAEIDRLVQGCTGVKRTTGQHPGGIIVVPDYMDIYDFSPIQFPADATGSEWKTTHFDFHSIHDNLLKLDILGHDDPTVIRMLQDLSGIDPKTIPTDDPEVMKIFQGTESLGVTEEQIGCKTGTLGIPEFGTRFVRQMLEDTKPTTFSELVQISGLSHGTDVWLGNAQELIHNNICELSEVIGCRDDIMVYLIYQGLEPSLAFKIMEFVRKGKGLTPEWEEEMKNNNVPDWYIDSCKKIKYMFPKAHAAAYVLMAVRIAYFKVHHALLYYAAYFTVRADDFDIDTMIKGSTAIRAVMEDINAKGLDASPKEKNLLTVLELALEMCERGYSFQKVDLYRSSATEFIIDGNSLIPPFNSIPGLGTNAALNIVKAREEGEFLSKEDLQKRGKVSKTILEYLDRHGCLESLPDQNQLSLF
Sequence of Peptidyl-prolyl cis-trans isomerase NIMA-interacting 1 (Homo sapiens) (Q13526 whole entry, looked up): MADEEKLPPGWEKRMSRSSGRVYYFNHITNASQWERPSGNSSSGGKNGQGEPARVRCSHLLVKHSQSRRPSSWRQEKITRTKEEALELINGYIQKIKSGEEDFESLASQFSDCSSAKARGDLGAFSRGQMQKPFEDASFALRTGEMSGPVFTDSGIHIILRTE
Sequence of Glucagon-like peptide 1 receptor (Homo sapiens) (P43220 whole entry, looked up): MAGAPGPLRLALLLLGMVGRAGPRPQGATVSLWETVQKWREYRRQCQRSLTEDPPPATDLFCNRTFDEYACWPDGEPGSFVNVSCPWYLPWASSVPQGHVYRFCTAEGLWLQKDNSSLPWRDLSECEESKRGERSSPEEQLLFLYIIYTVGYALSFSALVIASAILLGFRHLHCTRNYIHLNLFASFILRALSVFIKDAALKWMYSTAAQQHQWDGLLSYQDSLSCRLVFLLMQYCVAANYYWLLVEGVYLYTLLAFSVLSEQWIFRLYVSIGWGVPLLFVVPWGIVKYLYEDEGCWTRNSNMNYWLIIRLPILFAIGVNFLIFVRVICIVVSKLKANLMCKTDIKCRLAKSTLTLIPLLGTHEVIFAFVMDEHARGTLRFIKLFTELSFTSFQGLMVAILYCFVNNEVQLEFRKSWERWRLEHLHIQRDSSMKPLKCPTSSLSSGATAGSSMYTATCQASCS
Sequence of M-phase phosphoprotein 8 (Homo sapiens) (Q99549 whole entry, looked up): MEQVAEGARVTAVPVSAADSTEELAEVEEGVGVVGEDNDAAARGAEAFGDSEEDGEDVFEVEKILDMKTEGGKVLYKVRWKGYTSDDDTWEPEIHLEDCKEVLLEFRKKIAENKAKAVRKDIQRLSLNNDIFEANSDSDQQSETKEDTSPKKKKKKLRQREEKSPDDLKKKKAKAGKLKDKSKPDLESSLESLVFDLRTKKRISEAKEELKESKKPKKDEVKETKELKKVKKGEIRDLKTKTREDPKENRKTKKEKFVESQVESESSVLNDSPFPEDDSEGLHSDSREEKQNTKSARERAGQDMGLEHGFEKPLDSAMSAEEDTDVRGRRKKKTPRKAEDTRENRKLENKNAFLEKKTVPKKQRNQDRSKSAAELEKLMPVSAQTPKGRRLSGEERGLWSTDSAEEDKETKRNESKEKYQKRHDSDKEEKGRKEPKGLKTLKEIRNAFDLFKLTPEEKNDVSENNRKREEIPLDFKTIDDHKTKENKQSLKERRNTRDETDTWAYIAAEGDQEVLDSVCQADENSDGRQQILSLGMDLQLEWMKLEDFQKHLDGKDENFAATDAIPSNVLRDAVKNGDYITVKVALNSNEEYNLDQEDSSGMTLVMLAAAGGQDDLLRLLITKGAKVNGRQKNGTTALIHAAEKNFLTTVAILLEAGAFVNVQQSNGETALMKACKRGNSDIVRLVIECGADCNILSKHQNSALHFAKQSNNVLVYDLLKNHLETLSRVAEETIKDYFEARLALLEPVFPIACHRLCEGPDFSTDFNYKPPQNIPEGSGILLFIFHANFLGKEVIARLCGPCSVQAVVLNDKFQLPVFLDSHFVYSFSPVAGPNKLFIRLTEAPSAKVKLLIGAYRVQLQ
Sequence of Tumor susceptibility gene 101 protein (Homo sapiens) (Q99816 whole entry, looked up, the tested form may be a part): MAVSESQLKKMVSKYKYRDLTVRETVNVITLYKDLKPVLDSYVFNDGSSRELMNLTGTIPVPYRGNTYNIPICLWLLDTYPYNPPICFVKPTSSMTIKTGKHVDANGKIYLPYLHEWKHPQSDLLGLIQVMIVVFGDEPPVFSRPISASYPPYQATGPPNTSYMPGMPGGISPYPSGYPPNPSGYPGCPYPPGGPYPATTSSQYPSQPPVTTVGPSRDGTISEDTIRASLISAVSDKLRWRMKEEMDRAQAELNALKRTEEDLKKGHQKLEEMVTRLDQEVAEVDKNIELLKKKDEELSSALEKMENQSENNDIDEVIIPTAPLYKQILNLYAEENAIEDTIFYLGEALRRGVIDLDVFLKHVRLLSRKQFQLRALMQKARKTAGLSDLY
Sequence of Chromobox protein homolog 1 (Homo sapiens) (P83916 whole entry, looked up): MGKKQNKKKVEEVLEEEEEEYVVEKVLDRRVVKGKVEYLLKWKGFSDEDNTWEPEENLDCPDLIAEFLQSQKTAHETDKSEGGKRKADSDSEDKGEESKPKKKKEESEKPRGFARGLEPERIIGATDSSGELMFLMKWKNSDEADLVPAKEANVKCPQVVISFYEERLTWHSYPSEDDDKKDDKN

O=C1c2ccccc2C(=O)c2c(NCCc3ccc(O)cc3)ccc(NCCc3ccc(O)cc3)c21
inactive: [1] | [2] | [5] | [6] | [7] | [8] | [9] | [12] | [13] | [14] | [15] | [16] | [18] | [21] | [22]
active: [3] 4.65 µM | [4] 4.65 µM | [10] 2.12 µM | [11] 1.78 µM | [17] 14.6 µM | [19] 8.91 µM | [20] 8.91 µM
